Source: PubChem BioAssay (National Center for Advancing Translational Sciences (NCATS))
NS1 inh – inhibitors of influenza NS1 protein function; Potency, µM (doses to about 46.1 µM), for inactives: at the highest dose activity, positive = more growth; 270,000 tested, 0.4% active; AID 2326; calls by dose curve; further: actives are rising curves; nearly all actives have a fitted effect of over 50% in size
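Growth recovery, yeast-based: influenza A NS1 expressed in S. cerevisiae causes slow growth, and suppressors are detected by OD600. The parent strain without NS1 is used as positive control.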
Pf growth 96h – inhibits malaria parasite growth, 96 h. P. falciparum luciferase reporter growth, 96 h. Potency, µM (doses to about 28.7 µM), inactives show at the highest dose activity change, negative = inhibition, most hits filed as inhibitors. 320,000 tested, 6.9% active; further: on the % scale 0 is the no-effect control and ±100 the full control effect
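Two-generation exposure (96 h) targets delayed-death phenotype. Reporter parasites carrying integrated firefly luciferase, in red cells at 2% hematocrit and 0.05% parasitemia final, kept at 37 C, 5% CO2; luminescence loss indicates inhibition.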
Sm TGR inh – inhibitors of Schistosoma mansoni thioredoxin glutathione reductase | Q962Y6 | purified TGR, DTNB reduction, TNB absorbance 405 nm | Potency, µM (titrated, usually from 114 µM), without a hit: at the top dose activity change, negative = inhibition, most hits filed as inhibitors | 360,000 tested, 3% active | AID 485364; further: on the % scale 0 is the no-effect control and ±100 the full control effect; nearly all actives have a fitted effect of over 60% in size
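TGR 20 nM + NADPH 100 uM (dispensed conc.), cpd preinc 15 min RT; start with NADPH (500 uM addition) then DTNB (15 mM addition). Kinetic TNB absorbance, 405 nm filter. Four-parameter Hill fit across titration.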
Pf growth 48h – P. falciparum growth inhibition at 48 hours (one generation). Potency, µM (titrated, usually from 28.7 µM), inactives show top-dose activity change, negative = inhibition, hits mostly inhibitors. P. falciparum luciferase growth in erythrocytes, 48 h. 310,000 tested, 5.9% active; further: on the % scale 0 is the no-effect control and ±100 the full control effect
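Compounds are pin-transferred into medium, infected erythrocytes (2% hematocrit, 0.1% parasitemia final) are added, and plates sit one parasite generation at 37 C in 5% CO2. Detection reagent is then added and luminescence measured.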
AMA1-RON2 inh – inhibitors of Plasmodium falciparum AMA1-RON2 interaction | AlphaScreen AMA1-biotinylated RON2 peptide binding | Potency, µM (doses to about 58.2 µM), without a hit: top-dose activity change, negative = inhibition, usual class: inhibitors | 360,000 tested, 0.2% active | AID 720542;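 further: 0% = vehicle wells and -100% = peptide control; nearly all actives have a fitted effect of over 45% in size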
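AMA1 (3D7) with his tag at 25 nM final met compounds first, then biotinylated RON2 peptide at 25 nM; detection used donor plus acceptor beads, 10 µg/mL apiece, read by AlphaScreen after 30 min at room temperature.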
The depositor's hits bear a star. This is a sample that favours compounds with a hit; in the whole collection about 11% have one here. Unless noted, the call rests on the fitted dose curve; in most records, active means well fitted curve in the direction sought with a large enough effect; inconclusive means small, poorly fitted or top-dose-only effect, or another doubt; inactive means no such curve, though single readings can be large; an effect the other way counts as inactive or inconclusive. Potency means the concentration at half of the fitted maximal effect.

Results for O=C(CS(=O)(=O)c1cn(Cc2ccc(Cl)cc2)c2ccccc12)N1CCCC1 ?
NS1 inh: 0.1%; Pf growth 96h: 8.28µM*; Sm TGR inh: -7.4%; AMA1-RON2 inh: -11.8%

Results for O=C(CCNS(=O)(=O)c1cccc2nonc12)NC1CCCCC1 ?
Pf growth 96h: inconclusive; Sm TGR inh: -9.6%; Pf growth 48h: 7.1%; AMA1-RON2 inh: 0.4%

How did O=C(COc1ccc(/C=N/NC(=O)c2ccccc2O)cc1)Nc1ccc([N+](=O)[O-])cc1 do in these assays?
NS1 inh: 8.0%; Pf growth 96h: 11.7µM*; Sm TGR inh: -17.8%; Pf growth 48h: -6.8%; AMA1-RON2 inh: 8.2%

Results for CC1(C(=O)NS(=O)(=O)c2ccccc2OC(F)(F)F)CCN1C(=O)c1ccccc1 (centres undefined) ?
AMA1-RON2 inh: 12.7%

Results for Nc1c(C(=O)NCc2ccco2)nnn1CC(=O)Nc1ccc2c(c1)OCO2 ?
Pf growth 96h: inconclusive; Sm TGR inh: 0.1%; Pf growth 48h: 11.7µM*; AMA1-RON2 inh: -3.4%

Results for O=C(NCCN1CCN(C(=O)c2ccc(F)cc2)CC1)c1ccc(F)cc1 ?
NS1 inh: 18.8%; Pf growth 96h: 11.7µM*; Sm TGR inh: -2.1%; Pf growth 48h: 3.5%; AMA1-RON2 inh: -2.5%

What do the screens show for `CCOc1ccc2nc(NC(=O)CS(=O)(=O)c3ccc(C)cc3)sc2c1`?
NS1 inh: 5.2%; Pf growth 96h: 11.7%; Sm TGR inh: -27.8%; AMA1-RON2 inh: 44.5%

Results for c1ccc(C2=Nn3c(Cn4nnc5ccccc54)nnc3SC2)cc1 ?
NS1 inh: -0.9%; Pf growth 96h: -15.7%; Sm TGR inh: -1.8%; Pf growth 48h: -17.7%; AMA1-RON2 inh: -15.4%

How did Cc1c(O)ccc2c(CN3CCN(C/C=C/c4ccccc4)CC3)cc(=O)oc12 do in these assays?
NS1 inh: -0.4%; Pf growth 96h: inconclusive; Sm TGR inh: -25.1%; Pf growth 48h: 2.62µM*; AMA1-RON2 inh: 0.0%

How did CC(C)NC(=O)c1cc2n(n1)C(C(F)(F)F)CC(c1ccco1)N2 (centres undefined) do in these assays?
Pf growth 96h: 22.4%; Sm TGR inh: 0.1%; Pf growth 48h: inconclusive; AMA1-RON2 inh: 2.0%

Results for COc1cccc(-c2ncc3ccccc3c2COC(=O)c2cccc(Br)c2)c1 ?
Pf growth 96h: 4.65µM*; Sm TGR inh: -1.6%; Pf growth 48h: inconclusive; AMA1-RON2 inh: -5.4%

What do the screens show for `COc1ccc(C(=S)N2CCOCC2)cc1OC(=O)c1ccc(C)cc1`?
NS1 inh: -32.2%; Pf growth 96h: 2.94µM*; Sm TGR inh: -1.8%; Pf growth 48h: -17.6%; AMA1-RON2 inh: -5.2%

What do the screens show for `Cc1ccc(-c2cc([C@H]3[C@H]4C=CC[C@@H](C)[C@@H]4C(=O)N3Cc3ccccc3)ccc2F)cc1`?
NS1 inh: 12.2%; Pf growth 96h: inconclusive; Sm TGR inh: -33.9%; Pf growth 48h: 10.4µM*; AMA1-RON2 inh: -0.7%

Results for COc1ccccc1C(=O)NCCC(=O)Nc1ccc(S(=O)(=O)N2CC(C)CC(C)C2)cc1 (centres undefined) ?
Pf growth 96h: 14.7µM*; Sm TGR inh: -1.0%; Pf growth 48h: inconclusive; AMA1-RON2 inh: 9.0%

How did O=C(NCCc1ccccc1)c1oc2ccccc2c1COc1ccccc1 do in these assays?
NS1 inh: -15.7%; Pf growth 96h: 13.1µM*; Sm TGR inh: -5.3%; Pf growth 48h: inconclusive; AMA1-RON2 inh: -12.7%

How did Cc1cc(NC(=O)CS(=O)(=O)c2cn(Cc3ccc(F)cc3)c3ccccc23)no1 do in these assays?
NS1 inh: 8.1%; Pf growth 96h: 13.1µM*; Sm TGR inh: -13.8%; AMA1-RON2 inh: 0.0%

Results for C/C(=N\NC(=O)c1ccccc1)c1c(O)n(Cc2ccccc2)c(=O)[nH]c1=O ?
NS1 inh: -4.0%; Pf growth 96h: 18.4%; Sm TGR inh: 2.0%; Pf growth 48h: 33.6%; AMA1-RON2 inh: 18.9%

Results for C/C=C\C=C\C(=O)N1CC2(CC(c3cccc(NC(=O)COc4ccc(Cl)cc4)c3)=NO2)C[C@H]1C(N)=O (some centres undefined) ?
NS1 inh: 4.6%; Pf growth 96h: 10.4µM*; Sm TGR inh: 7.08µM*; Pf growth 48h: 13.1µM*; AMA1-RON2 inh: 1.9%

What do the screens show for `COc1ccc(CCNC(=O)C23CN(Cc4ccccc4)CC2C(c2cccc([N+](=O)[O-])c2)=NO3)cc1` (centres undefined)?
NS1 inh: 1.6%; Pf growth 96h: inconclusive; Sm TGR inh: -3.2%; Pf growth 48h: inconclusive; AMA1-RON2 inh: inconclusive

How did CCN(CC)S(=O)(=O)c1ccc(C(=O)NCCCN=C2NS(=O)(=O)c3ccccc32)cc1 do in these assays?
NS1 inh: 1.2%; Pf growth 96h: 8.28µM*; Sm TGR inh: 0.7%; Pf growth 48h: inconclusive; AMA1-RON2 inh: -14.1%

Results for COc1ccc(C)cc1S(=O)(=O)N(CC(=O)Nc1cccc([N+](=O)[O-])c1)c1cc(C)cc(C)c1 ?
NS1 inh: 8.6%; Pf growth 96h: inconclusive; Sm TGR inh: -1.7%; Pf growth 48h: inconclusive; AMA1-RON2 inh: 14.4%

Results for CCCCC[C@@H](C)N1C[C@@H](COCc2ccccc2)Oc2cc(N3CCC[C@@H]3COC)ccc2S1(=O)=O ?
AMA1-RON2 inh: -13.2%

How did COc1ccc(NC(=O)CN(C)C(=O)CNC(=O)c2cccs2)cc1 do in these assays?
NS1 inh: -5.9%; Pf growth 96h: 13.6%; Sm TGR inh: -23.1%; Pf growth 48h: 12.1%; AMA1-RON2 inh: -4.5%

Results for CCOC(=O)c1cc(CNC(=O)c2c(C)oc3c2CCCC3)c(C)o1 ?
NS1 inh: 7.7%; Pf growth 96h: inconclusive; Sm TGR inh: 22.4µM*; Pf growth 48h: inconclusive; AMA1-RON2 inh: 0.4%

Results for COc1ccc(CNCCC(c2ccc(OC)cc2)c2ccccc2OC)cc1 (centres undefined) ?
NS1 inh: 0.8%; Pf growth 96h: inconclusive; Sm TGR inh: -20.5%; Pf growth 48h: inconclusive; AMA1-RON2 inh: 4.7%

How did COc1ccccc1CN1C(=O)CN(C2CCCCCC2)C(=O)C1c1ccc(F)cc1 (centres undefined) do in these assays?
NS1 inh: 6.2%; Pf growth 96h: 10.4µM*; Sm TGR inh: 12.2%; Pf growth 48h: inconclusive; AMA1-RON2 inh: 0.0%

How did Cc1ccc(C(=O)NCC(c2ccco2)S(=O)(=O)c2ccccc2)cc1C (centres undefined) do in these assays?
Sm TGR inh: -16.5%

What do the screens show for `CCOc1cccc2cc(C(=O)NCCC3=CCCCC3)c(=O)oc12`?
NS1 inh: 5.1%; Pf growth 96h: 2.4%; Sm TGR inh: -23.0%; Pf growth 48h: 10.8%; AMA1-RON2 inh: 22.7%
